Here are results for ten compounds from PubChem BioAssay (NCATS).

Several values for one entry are separate records, joined by “and”; a condition that tells them apart may be missing. Equal entries are not always repeated. Results filed as inconclusive are left out. More than one record can exist for a structure, and the calls need not agree. Activity calls are given as the source filed them. Calls come from the whole dose curve; as a rule, active = well fitted curve in the direction sought with a large enough effect; inconclusive = small, poorly fitted or top-dose-only effect, or another doubt; inactive = no such curve, though single readings can be large; an effect the other way counts as inactive or inconclusive.

The target of test [1] is Phospholipid hydroperoxide glutathione peroxidase GPX4 (Homo sapiens) (UniProt P36969). Description: Primary qHTS Assay for Inhibitors of Recombinant Selenoprotein Glutathione Peroxidase 4 (GPX4) (AID 1845192). Note: nearly all actives have a fitted effect of over 65% in size. Note: potency is the fitted concentration of half-maximal effect. The note with it: recombinant GPX4, GR-coupled NADPH fluorescence, 15 min; series mostly up to 50 µM. The gist of the method:
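GR-coupled readout: 100 nM GR, 1 mM GSH, 0.5 mM NADPH; NADPH fluorescence (ex 340/em 450 nm) read at t=0 and after 15 min RT. GPX4 200 nM, preincubated 30 min with compound; substrate 0.5 mM CHP.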
(In general: Quantitative high-throughput screening tests each substance at several concentrations.)

For test [2], the target named is Luciferin 4-monooxygenase (Photinus pyralis) (UniProt P08659). Description: Primary firefly luciferase (FLuc) qHTS assay for identification of artifact compounds. (AID 1845220). Note: nearly all actives have a fitted effect of over 60% in size. The following applies: purified firefly luciferase, luminescence, 5 min; series mostly up to 54.1 µM. An outline of the steps:
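Reaction readout was CCD-imaged luminescence, taken 5 min after adding 10 nM purified firefly enzyme to compound-treated wells holding 10 uM luciferin and ATP in pH 7.6 buffer.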

Test [3] can be described thus: Primary fluorescence-based thiol-reactive (MSTI) qHTS assay for identification of artifact compounds. (AID 1845221).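 Note: thiol-reactive compounds lower the probe fluorescence signal; nearly all actives have a fitted effect of over 65% in size.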 The following applies: MSTI thiol-reactivity probe, 1 h; series mostly up to 53.8 µM. The gist of the method:
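First, 4 uM MSTI in 2% DMSO/PBS pH 7.4 was dispensed; next, compounds were added; then plates sat 1 h at room temperature without light. Finally, emission at 598 nm was recorded.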

For test [4], the system named is Nanoluciferase (engineered Oplophorus gracilirostris luciferase). Description: Primary Nanoluciferase (NLuc) qHTS assay for identification of artifact compounds. (AID 1845222). The note with it: NLuc-conditioned medium, Nano-Glo luminescence, 5 min; series mostly up to 54.1 µM. The gist of the method: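 Concentration-response data were obtained by luminescence after 5 min with Nano-Glo substrate at 1:100. The enzyme was diluted S16 NLuc-expressing cell medium, preincubated with compound for 15 min at RT. Curves were fitted with a 4-parameter Hill model.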

The nature of test [5]: Quantitative High-Throughput drug screen in 47 multiple myeloma cell lines against the NCATS MIPE library collection: FR4_PLB cell viability assay (AID 1918924; note: nearly all actives have a fitted effect of over 35% in size; note: potency is the fitted concentration of half-maximal effect). The following applies: FR4_PLB myeloma cells viability, CellTiter-Glo ATP, 48 h; series mostly up to 45.8 µM. An outline of the steps: (§1)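 Viability readout: CellTiter-Glo luminescence following 5 min room-temperature incubation with reagent. Prior exposure: 48 h, 37C, humidified 5% CO2, 500 cells per well.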

Test [6] can be described thus: Quantitative High-Throughput drug screen in 47 multiple myeloma cell lines against the NCATS MIPE library collection: EJM_DSMZ cell viability assay (AID 1918926; note: nearly all actives have a fitted effect of over 30% in size). The following applies: EJM myeloma cell viability, CellTiter-Glo ATP, 48 h; series mostly up to 45.8 µM. The gist of the method:
(§2)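 Myeloma cell lines, 500 cells per well, exposed to MIPE 4.0 library compounds for 48 h at 37C, 5% CO2. Viability from ATP by CellTiter-Glo luminescence; normalised to DMSO (100%) and media-only (0%) wells.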
Background: ATP-based viability assays read luminescence as a measure of living cells.

Test [7] is described as follows: Quantitative High-Throughput drug screen in 47 multiple myeloma cell lines against the NCATS MIPE library collection: AMO1_DSMZ cell viability assay (AID 1918927; note: nearly all actives have a fitted effect of over 30% in size; note: potency is the fitted concentration of half-maximal effect). The note with it: AMO1 myeloma cells viability, CellTiter-Glo ATP luminescence, 48 h; series mostly up to 45.8 µM. The gist of the method:
as §2

The nature of test [8]: Quantitative High-Throughput drug screen in 47 multiple myeloma cell lines against the NCATS MIPE library collection: ARP1_JJKsccF8 cell viability assay (AID 1918928; note: nearly all actives have a fitted effect of over 40% in size; note: potency is the fitted concentration of half-maximal effect). The note with it: ARP1 myeloma cells viability, CellTiter-Glo ATP, 48 h; series mostly up to 45.8 µM. The gist of the method: (§3)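 Myeloma cells at 500 per well in 1536-well format treated with MIPE 4.0 library by pin transfer for 48 h at 37C, 5% CO2. Viability from ATP luminescence (CellTiter-Glo), normalized to DMSO (100%) and media-only (0%) wells.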

Test [9] can be described thus: Quantitative High-Throughput drug screen in 47 multiple myeloma cell lines against the NCATS MIPE library collection: ARD_JJKsccE7 cell viability assay (AID 1918929). The following applies: ARD myeloma cell line viability, CellTiter-Glo, 48 h; series mostly up to 45.8 µM. An outline of the steps: as §2
Test [10] can be described thus: Quantitative High-Throughput drug screen in 47 multiple myeloma cell lines against the NCATS MIPE library collection: Karpas620_DSMZ cell viability assay (AID 1918959). Note: nearly all actives have a fitted effect of over 30% in size. The following applies: Karpas620 myeloma viability, CellTiter-Glo ATP luminescence, 48 h; series mostly up to 45.8 µM. An outline of the steps: as §1
Test [11] is described as follows: Quantitative High-Throughput drug screen in 47 multiple myeloma cell lines against the NCATS MIPE library collection: KMM1_JCRB cell viability assay (AID 1918960). Note: nearly all actives have a fitted effect of over 30% in size. Note: potency is the fitted concentration of half-maximal effect. The note with it: KMM1 myeloma viability, CellTiter-Glo ATP luminescence, 48 h; series mostly up to 45.8 µM. The gist of the method:
as §3

Test [12] is described as follows: Quantitative High-Throughput drug screen in 47 multiple myeloma cell lines against the NCATS MIPE library collection: KHM11_PLB cell viability assay (AID 1918962). Note: nearly all actives have a fitted effect of over 35% in size. The following applies: KHM11 myeloma cell viability, CellTiter-Glo ATP luminescence, 48 h; series mostly up to 45.8 µM. The gist of the method: as §1
In test [13] the target is Glutathione peroxidase 1 (Homo sapiens) (UniProt P07203). In words: Primary qHTS Assay for Inhibitors of Recombinant Selenoprotein Glutathione Peroxidase 1 (GPX1) (AID 1845191). Note: nearly all actives have a fitted effect of over 65% in size. The following applies: recombinant GPX1, GR-coupled NADPH fluorescence, 15 min; series mostly up to 48.8 µM. An outline of the steps:
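Recombinant GPX1 (10 nM final) was preincubated with compound for 30 min at room temperature, then reacted with 1 mM GSH, 0.5 mM CHP, 0.5 mM NADPH and 100 nM glutathione reductase; NADPH fluorescence (340/450 nm) was read at 0 and 15 min.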

A short description of test [14]: Quantitative High-Throughput drug screen in 47 multiple myeloma cell lines against the NCATS MIPE library collection: Delta47_JCRB cell viability assay (AID 1918925; note: nearly all actives have a fitted effect of over 45% in size; note: potency is the fitted concentration of half-maximal effect). The note with it: Delta47 myeloma viability, CellTiter-Glo ATP, 48 h; series mostly up to 45.8 µM. The gist of the method:
as §2

Test [15] is described as follows: Quantitative High-Throughput drug screen in 47 multiple myeloma cell lines against the NCATS MIPE library collection: Karpas417_ECACC cell viability assay (AID 1918961). The following applies: Karpas417 myeloma viability, CellTiter-Glo ATP luminescence, 48 h; viability (% of DMSO): at 45.8 µM (top of the series). An outline of the steps: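 Approved and investigational drugs from MIPE 4.0 were added by pin tool to 500 cells per well. After 48 hours at 37C, ATP-based CellTiter-Glo luminescence indicated remaining viability.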

The target of test [16] is Metallo-beta-lactamase type 2 (Klebsiella pneumoniae) (UniProt C7C422). Description: qHTS to identify inhibitors of the New Delhi Metallo-beta-lactamase (NDM): assay validation screen against the NCATS LOPAC Collection (AID 1794843).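 Note: nitrocefin turnover by NDM-1 measured as 485 nm absorbance at plateau.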 The note with it: NDM-1 enzyme, nitrocefin hydrolysis, absorbance 485 nm; series mostly up to 38.4 µM. An outline of the steps: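 NDM-1 at 2 nM final in 50 mM HEPES pH 7.0, 1 uM ZnSO4, 0.01% Tween20, preincubated with LOPAC compounds pinned in DMSO; 50 uM nitrocefin (stock) added. Hydrolysis read as absorbance at 485 nm in the plateau phase.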
Metallo-beta-lactamase type 2 (Klebsiella pneumoniae), sequence (C7C422 whole entry, looked up): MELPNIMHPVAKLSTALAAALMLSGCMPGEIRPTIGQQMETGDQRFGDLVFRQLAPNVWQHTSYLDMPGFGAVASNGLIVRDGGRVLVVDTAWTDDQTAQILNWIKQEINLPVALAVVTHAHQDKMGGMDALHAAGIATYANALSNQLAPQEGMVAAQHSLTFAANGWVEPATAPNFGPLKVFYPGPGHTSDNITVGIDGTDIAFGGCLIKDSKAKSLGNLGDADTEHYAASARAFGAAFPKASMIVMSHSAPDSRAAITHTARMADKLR

Phospholipid hydroperoxide glutathione peroxidase GPX4 (Homo sapiens), sequence (P36969 whole entry, looked up): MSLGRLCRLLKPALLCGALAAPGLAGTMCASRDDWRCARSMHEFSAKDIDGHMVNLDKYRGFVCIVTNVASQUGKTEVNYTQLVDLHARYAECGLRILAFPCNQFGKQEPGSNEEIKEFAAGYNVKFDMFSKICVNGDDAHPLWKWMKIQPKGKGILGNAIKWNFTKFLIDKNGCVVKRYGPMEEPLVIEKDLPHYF
Glutathione peroxidase 1 (Homo sapiens), sequence (P07203 whole entry, looked up): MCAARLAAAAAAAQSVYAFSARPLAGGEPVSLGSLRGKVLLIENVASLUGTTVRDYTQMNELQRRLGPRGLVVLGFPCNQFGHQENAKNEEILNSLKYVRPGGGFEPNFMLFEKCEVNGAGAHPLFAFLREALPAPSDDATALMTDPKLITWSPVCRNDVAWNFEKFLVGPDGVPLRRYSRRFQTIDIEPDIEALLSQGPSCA

`CC1(C)O[C@H]2CC(=O)OC[C@]23[C@H]2CC[C@@]4(C)[C@H](c5ccoc5)OC(=O)[C@H]5O[C@]54[C@]2(C)C(=O)C[C@@H]13`: the Potency result in test [1], in test [5], in test [6], in test [7], in [8] and in [9] was “inactive” throughout. Further, the Potency entry in [10], in test [11] and in [12] was “inactive” each time. The compound was called inactive in test [2], in [3] and in test [4].

Consider `C[C@@H]1CC(=O)NN=C1c1ccc(NN=C(C#N)C#N)cc1`, for which the Potency entry in [13], in test [1], in test [7], in [9], in [10] and in test [11] was “inactive” throughout. Further, the Potency in test [5] is 23.5 µM (active); in [14] it was 18.7 µM (active); in [8] it was 23.5 µM (active).

Regarding `CC12CC3CC(C)(C1)CC(N)(C3)C2`, the Potency result in test [13], in [1], in test [8], in [9], in test [10] and in [15] was “inactive” throughout.

Take `CC[N+](CC)(CC)CCOc1cccc(OCC[N+](CC)(CC)CC)c1OCC[N+](CC)(CC)CC`: the compound was classed as inactive in [16]. Moreover, the Potency entry in test [1], in [14], in test [6], in test [7], in [9] and in test [10] was “inactive” each time. Moreover, in test [11], the Potency entry is “inactive”.

In the case of `Cc1cnc(C(=O)NCCc2ccc(S(=O)(=O)NC(=O)NC3CCCCC3)cc2)cn1`, in test [16], the result was inactive. In addition, the Potency result in [1], in [7], in test [9], in test [10] and in test [15] was “inactive” in each case. Further, the Potency in test [8] and in test [11] was 18.7 µM (active) throughout.

As for `O=C(C1CCCCC1)N1CC(=O)N2CCc3ccccc3C2C1` (stereo not drawn), the Potency result in test [13], in test [1], in test [5], in test [14], in [6] and in [7] was “inactive” throughout. Also, the Potency entry in test [8], in test [9], in test [10], in test [11] and in test [12] was “inactive” in each case.

On to `C[C@](N)(Cc1ccc(O)c(O)c1)C(=O)O`, for which the Potency result in [13], in test [5], in [9] and in test [10] was “inactive” in each case. Further, the Potency entry in test [1] was “inactive and 14.3 µM (active)”.

With `OCCN(CCO)c1nc(N2CCCCC2)c2nc(N(CCO)CCO)nc(N3CCCCC3)c2n1`, the compound was called inactive in test [16]. The Potency entry in test [1] is “inactive”. In addition, the Potency in test [14] and in test [7] was 23.5 µM (active) each time.

`CN(C)CCOC(c1ccccc1)c1ccccc1`: the Potency entry in [13], in test [1], in test [5], in test [6], in test [7] and in [8] was “inactive” in each case. Moreover, the Potency entry in test [10] and in test [11] was “inactive” in each case. In addition, the Potency in test [14] was 8.33 µM (active).

In the case of `CN(C)C(=N)N=C(N)N`, the Potency entry in test [5], in [14], in [6], in test [7], in test [9] and in [11] was “inactive” each time.
